Experimental findings from PubChem BioAssay (Tox21) are described below.

Unmarked numbers belong to inactive results. Results filed as inconclusive are left out. Calls of active or inactive are those of the source. Unless noted, the call rests on the fitted dose curve; in most records, active means well fitted curve in the direction sought with a large enough effect in the repeat runs; inconclusive means weak or mixed curves; inactive means no such curve, though single readings can be large; an effect the other way counts as inactive or inconclusive.

Experiment [1] in a line: qHTS assay for small molecules that induce genotoxicity in human embryonic kidney cells expressing luciferase-tagged ATAD5 (AID 651632). Further: nearly all actives have a fitted effect of over 15% in size. The method in brief:
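A rise in luciferase signal from ATAD5-tagged HEK293T cells marks genetic stress. Cells were exposed to compounds for 16 hr at 37C, 5% CO2, then luciferase was quantified after a 30 min room-temperature incubation with Amplite.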
In general terms: In qHTS, concentration-response curves come from the screen itself.

Experiment [2] is described as follows: qHTS assay for small molecules that induce genotoxicity in human embryonic kidney cells expressing luciferase-tagged ATAD5 - cell viability (AID 651634; calls by dose curve; further: nearly all actives have a fitted effect of over 25% in size). Summed up:
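Cytotoxicity counter-readout: after 15.5 hr compound treatment at 37C, live-cell protease activity in ATAD5-luciferase HEK293T cells measured by CellTiter-Fluor fluorescence, 30 min development at 37C.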

Experiment [3] can be described thus: qHTS assay for small molecule disruptors of the mitochondrial membrane potential - cell viability (AID 720634; calls by dose curve;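 further: human HepG2 liver cancer cells; series mostly up to about 83 µM; nearly all actives have a fitted effect of over 20% in size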). Summed up:
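Cytotoxicity was quantified from ATP content by CellTiter-Glo luminescence in the same wells as the MMP dye read-out. HepG2 (2,000 cells/well) were plated overnight and exposed to compounds for 1 hr at 37 C.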

Experiment [4] is described as follows: qHTS assay for small molecule disruptors of the mitochondrial membrane potential (AID 720635). Further: potency means the concentration at half of the fitted maximal effect. The method in brief:
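HepG2 cells (2,000/well) attached overnight at 37C, then took compound for 1 hr at 37C, 5% CO2. Mito-MPS dye was added for 30 min; fluorescence was read at 490/535 nm (monomers) and 540/590 nm (aggregates).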

Experiment [5] in a line: qHTS assay to test for compound auto fluorescence at 590 nm (red) in HepG2 cells (AID 720674). Summed up: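 Compound auto-fluorescence is scored relative to Rose Bengal sodium, measured at 540/590 nm in live HepG2 cultures after 1 hr compound contact (37 C, 5% CO2).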
Experiment [6] can be described thus: qHTS assay to test for compound auto fluorescence at 535 nm (green) in HepG2 cells (AID 720675).
The nature of experiment [7]: qHTS assay to test for compound auto fluorescence at 590 nm (red) in HEK293 cells (AID 720679). The method in brief: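 Red-channel autofluorescence (Ex/Em 540/590 nm; Rose Bengal sodium reference) was measured after overnight 37C, 5% CO2 exposure of attached HEK293 cells, 2,000 per well in medium with 10% dialyzed FBS.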
Experiment [8] is described as follows: qHTS assay to test for compound auto fluorescence at 535 nm (green) in HEK293 cells (AID 720680).
A short description of experiment [9]: qHTS assay to test for compound auto fluorescence at 460 nm (blue) in HEK293 cell free culture (AID 720681). The method in brief: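 Test compounds were pinned into cell-free culture medium (DMEM with 10% FBS) and fluorescence was read directly at Ex/Em 405/460 nm. Signals were expressed as fluorescence equivalents of triamterene, with DMSO vehicle as control.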

A short description of experiment [10]: qHTS assay to test for compound auto fluorescence at 590 nm (red) in HEK293 cell free culture (AID 720683). The method in brief:
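Tox21 10K library compounds were pinned into cell-free DMEM with 10% FBS and fluorescence was read at excitation 540 nm. Activity is expressed as Rose Bengal sodium equivalency.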

Experiment [11] in a line: qHTS assay to test for compound auto fluorescence at 590 nm (red) in HepG2 cell free culture (AID 720684). Summed up:
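Readout: intrinsic compound fluorescence at 590 nm emission after 540 nm excitation, scaled to Rose Bengal sodium. Matrix was cell-free MEM with 10% FBS; DMSO vehicle wells served as control.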

Experiment [12] is described as follows: qHTS assay to test for compound auto fluorescence at 460 nm (blue) in HepG2 cell free culture (AID 720685). The method in brief:
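Cell-free plates of MEM plus 10% FBS received 23 nL compound or DMSO vehicle; blue-channel (405/460 nm) intensity scored against triamterene as reference fluorophore.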

A short description of experiment [13]: qHTS assay to test for compound auto fluorescence at 535 nm (green) in HepG2 cell free culture (AID 720686).
A short description of experiment [14]: qHTS assay to test for compound auto fluorescence at 460 nm (blue) in HepG2 cells (AID 720687). The method in brief:
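Cells (2,000/well in MEM with 10% FBS) attached overnight at 37 C, then were exposed to compound or DMSO for 1 hr at 37 C, 5% CO2. Fluorescence read at Ex/Em 405/460 nm, expressed as triamterene-equivalent signal.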

Experiment [15] deals with Glucocorticoid receptor (Homo sapiens) (UniProt P04150). The experiment is described as follows: qHTS assay to identify small molecule antagonists of the glucocorticoid receptor (GR) signaling pathway (AID 720692; active means well fitted inhibition curve with a large enough effect in the signal ratio in the repeat runs, not every such curve was filed as active; the % refers to the signal ratio). Summed up:
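Inhibition of dexamethasone-driven (5 nM final) beta-lactamase expression was measured in GRE-reporter HeLa cells over 18 h at 37C. Fluorescence was read after 2 h with the B/G FRET substrate at room temperature.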

The nature of experiment [16]: qHTS assay for small molecule agonists of the p53 signaling pathway - cell viability (AID 651633; calls by dose curve;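 further: p53RE-bla HCT reporter cells with a stable beta-lactamase p53 reporter; series mostly up to about 83 µM; nearly all actives have a fitted effect of over 30% in size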). The method in brief: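 p53RE-bla cells, seeded at 4,000 per well and rested 5 h at 37 C/5% CO2, received compounds in DMSO for 16 h at 37 C. CellTiter-Glo was then added, and luminescence was read after 30 min at room temperature to gauge cytotoxicity.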
Experiment [17] is described as follows: qHTS assay to test for compound auto fluorescence at 535 nm (green) in HEK293 cell free culture (AID 720682). Summed up:
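Green-channel intensity (Ex/Em 485/535 nm) was recorded from compound-treated wells containing only DMEM with 10% FBS. Fluorescein provided the equivalency standard.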

For experiment [18], the target named is Glucocorticoid receptor (Homo sapiens) (UniProt P04150). In words: qHTS assay to identify small molecule agonists of the glucocorticoid receptor (GR) signaling pathway (AID 720691; active means well fitted activation curve with a large enough effect in the signal ratio in the repeat runs, not every such curve was filed as active; the % refers to the signal ratio). The method in brief: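 Agonist-mode qHTS in HeLa cells stably expressing a glucocorticoid-response-element beta-lactamase reporter. Fluorescence intensity read with FRET substrate (2 h, room temperature) after 18 h compound treatment at 37 C.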
Sequence of Glucocorticoid receptor (Homo sapiens) (P04150 whole entry, looked up): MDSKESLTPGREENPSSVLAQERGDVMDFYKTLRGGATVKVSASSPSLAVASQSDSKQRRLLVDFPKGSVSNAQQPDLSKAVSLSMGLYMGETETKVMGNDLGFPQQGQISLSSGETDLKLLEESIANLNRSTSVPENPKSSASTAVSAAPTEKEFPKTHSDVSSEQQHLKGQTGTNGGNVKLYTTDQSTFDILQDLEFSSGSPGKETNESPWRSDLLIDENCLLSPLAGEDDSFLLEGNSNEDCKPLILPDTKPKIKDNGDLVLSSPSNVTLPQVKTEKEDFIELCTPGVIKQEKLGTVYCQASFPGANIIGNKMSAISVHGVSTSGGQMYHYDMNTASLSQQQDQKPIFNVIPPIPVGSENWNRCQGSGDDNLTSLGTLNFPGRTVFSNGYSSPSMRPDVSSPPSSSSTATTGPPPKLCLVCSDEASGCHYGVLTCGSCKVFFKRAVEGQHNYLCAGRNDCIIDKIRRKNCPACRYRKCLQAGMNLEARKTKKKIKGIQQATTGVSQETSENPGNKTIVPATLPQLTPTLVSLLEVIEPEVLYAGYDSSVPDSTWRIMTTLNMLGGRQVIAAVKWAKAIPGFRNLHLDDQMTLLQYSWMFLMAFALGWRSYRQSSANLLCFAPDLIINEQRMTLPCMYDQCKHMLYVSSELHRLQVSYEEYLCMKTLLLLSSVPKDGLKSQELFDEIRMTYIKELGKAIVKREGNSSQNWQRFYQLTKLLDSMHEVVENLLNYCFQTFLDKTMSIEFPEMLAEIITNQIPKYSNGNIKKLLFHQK

Experiment [19] is described as follows: qHTS assay to test for compound auto fluorescence at 460 nm (blue) in HEK293 cells (AID 720678). Summed up: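 Blue-channel (Ex/Em 405/460 nm) intensity measured in HEK293 cultures after overnight compound exposure at 37C; signal expressed relative to triamterene. Cells plated 2,000 per well in 10% dialyzed FBS medium and allowed 4-5 hr to attach.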
On the % scale 0 is the no-effect control and ±100 the full control effect.

Take `O=C(c1ccccc1O)c1ccccc1O`: the Potency result in experiment [1], in experiment [2] and in experiment [15] was “inactive” throughout. Besides, the outcome in experiment [3], in experiment [5], in experiment [6], in [7], in experiment [8] and in experiment [9] was inactive. Further, the result in experiment [10], in experiment [11], in experiment [12], in [13] and in experiment [14] was inactive. Further, the Potency in experiment [4] was 12.1 µM (active).
With `CCCOC(=O)CC`, the Potency entry in [1], in [16], in experiment [2], in experiment [18] and in experiment [15] was “inactive” in each case. Moreover, the outcome in experiment [3], in experiment [5], in [6], in [8], in [9] and in [17] was inactive. Besides, the result in [10], in experiment [11], in experiment [12] and in experiment [13] was inactive.
Regarding `CC(=O)c1ccccc1[N+](=O)[O-]`, the Potency entry in [1], in experiment [16], in experiment [2] and in experiment [4] was “inactive” each time. For the same molecule, the call in experiment [5], in experiment [6], in experiment [19], in [7], in experiment [8] and in [9] was inactive. Also, the molecule was called inactive in [17], in experiment [10], in experiment [11], in experiment [12] and in [13].
Consider `CCCCCCCCCCOc1cc2c(=O)c(C(=O)OCC)c[nH]c2cc1OCC`, for which the Potency result in experiment [1], in [16] and in experiment [2] was “inactive” each time. In addition, the result in [5], in experiment [6], in experiment [19], in [8], in experiment [9] and in experiment [17] was inactive. The molecule was called inactive in experiment [10], in [11], in experiment [13] and in experiment [14].
Turning to `C[C@H]1[C@H](NC(=O)/C(=N/OC(C)(C)C(=O)O)c2csc(N)n2)C(=O)N1S(=O)(=O)O` (stereo in doubt), the Potency result in [16], in experiment [2], in experiment [4] and in experiment [15] was “inactive” each time. Further, in experiment [3], the molecule was called inactive. Besides, the fluorescence, relative to Rose Bengal in experiment [5] is -0.264% [at 18.6 µM]. For the same molecule, the results for the fluorescence, % of fluorescein control in experiment [6] and in experiment [13] were -0.201% [at 18.6 µM] and 0.102% [at 18.6 µM], respectively. The fluorescence, % of fluorescent control is 0.181% [at 18.6 µM] in [7]; 0.0562% [at 18.6 µM] in experiment [9]; 0.271% [at 18.6 µM] in experiment [10]; 0.104% [at 18.6 µM] in experiment [12]; 0.0116% [at 18.6 µM] in experiment [14]. For the same molecule, the fluorescence, % of fluorescein in experiment [8] is 0.0034% [at 18.6 µM]. The fluorescence, % of Rose Bengal in experiment [11] is 0.467% [at 18.6 µM].
In the case of `CCOc1ccc2nc(S(N)(=O)=O)sc2c1`, the Potency entry in experiment [1], in [16], in [2] and in experiment [15] was “inactive” each time. Also, the molecule was classed as inactive in experiment [3], in experiment [5], in experiment [6], in experiment [7], in experiment [8] and in [9]. In addition, the outcome in experiment [17], in experiment [10], in [11], in experiment [12], in experiment [13] and in experiment [14] was inactive.
Turning to `CC[N+](C)(CC)CCOC(=O)C1c2ccccc2Oc2ccccc21`, the Potency entry in experiment [16], in experiment [2] and in experiment [4] was “inactive” each time. For the same molecule, the outcome in experiment [3], in experiment [5], in experiment [6], in experiment [19], in [7] and in experiment [8] was inactive. Moreover, the molecule was called inactive in [9], in experiment [17], in experiment [10], in experiment [11], in experiment [13] and in experiment [14].
